# Hit rate of the full screen: of about 310,000 compounds, about 14,000 (4.5%) showed an effect of 50% or more. The effect is printed as a negative number. The sample as a whole holds a higher share of strong results than the screen did.
# Target: human ether-à-go-go-related gene (hERG) potassium channel (human, UniProt Q12809)
# Assay: primary screen, population patch clamp on CHO cells stably expressing hERG; higher = less effect of the substance
# 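Also: peak tail current of the secondary pulse compared with the same well before compound.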
# Chain of human ether-à-go-go-related gene (hERG) potassium channel (Q12809 whole entry, looked up): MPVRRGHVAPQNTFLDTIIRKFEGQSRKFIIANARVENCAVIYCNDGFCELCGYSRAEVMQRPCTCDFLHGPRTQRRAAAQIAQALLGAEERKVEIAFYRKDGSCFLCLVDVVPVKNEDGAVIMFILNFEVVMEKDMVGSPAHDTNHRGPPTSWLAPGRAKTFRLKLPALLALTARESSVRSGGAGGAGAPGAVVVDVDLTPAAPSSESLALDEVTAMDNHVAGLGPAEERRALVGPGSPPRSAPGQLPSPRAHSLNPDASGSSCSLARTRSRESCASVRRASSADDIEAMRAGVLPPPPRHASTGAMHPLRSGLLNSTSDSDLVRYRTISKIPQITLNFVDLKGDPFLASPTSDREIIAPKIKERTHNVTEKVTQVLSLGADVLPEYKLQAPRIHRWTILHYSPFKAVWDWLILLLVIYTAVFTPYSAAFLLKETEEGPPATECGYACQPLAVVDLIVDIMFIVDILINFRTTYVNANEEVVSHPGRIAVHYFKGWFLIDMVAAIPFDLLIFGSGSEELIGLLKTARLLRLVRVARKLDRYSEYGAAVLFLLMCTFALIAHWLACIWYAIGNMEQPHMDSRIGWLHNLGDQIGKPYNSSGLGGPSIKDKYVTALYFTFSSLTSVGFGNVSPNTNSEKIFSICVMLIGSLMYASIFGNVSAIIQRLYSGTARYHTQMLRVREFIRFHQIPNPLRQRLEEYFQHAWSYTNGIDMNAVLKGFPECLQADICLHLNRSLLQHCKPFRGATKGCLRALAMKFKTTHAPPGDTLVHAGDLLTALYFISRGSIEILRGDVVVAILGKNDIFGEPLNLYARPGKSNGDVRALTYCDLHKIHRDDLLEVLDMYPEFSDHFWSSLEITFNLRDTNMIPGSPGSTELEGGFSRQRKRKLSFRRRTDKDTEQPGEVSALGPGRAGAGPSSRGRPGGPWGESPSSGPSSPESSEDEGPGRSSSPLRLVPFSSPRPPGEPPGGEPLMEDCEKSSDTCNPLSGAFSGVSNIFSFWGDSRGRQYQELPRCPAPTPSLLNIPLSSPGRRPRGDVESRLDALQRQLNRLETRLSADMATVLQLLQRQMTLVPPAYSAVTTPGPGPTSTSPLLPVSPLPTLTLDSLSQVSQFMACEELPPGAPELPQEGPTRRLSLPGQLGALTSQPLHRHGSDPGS
row,SMILES,"hERG current change (%, negative = inhibition) at 10uM [%]"
1,CCOc1cccc(OCCCOc2cccc3cccnc23)c1,-8.52
2,CCCNC(=O)c1cc(S(=O)(=O)N2CCc3ccccc32)cn1C,-0.715
3,Cl.O=C(CNCc1cccs1)Nc1ccc(S(=O)(=O)N2CCCCC2)cc1,-70.9
4,O=C(c1ccc(N2C(=O)CCC2=O)cc1)N1CCOCC1,7.4
5,Cl.O=C(CN1CCCC1)NCc1ccccc1,15.6
6,Cn1c(=O)c2c(nc(CN3CCN(C(=O)c4ccco4)CC3)n2CC(N)=O)n(C)c1=O,24.4
7,COc1cc(-c2noc(CCCC(=O)NCc3ccco3)n2)cc(OC)c1OC,-12.1
8,COc1ccccc1NC(=O)Cn1cnc2sc(C(=O)Nc3cc(OC)c(OC)c(OC)c3)c(C)c2c1=O,27.8
9,Cc1ccc2c(c1)C1CN(C)CCC1N2C(=O)/C=C/c1ccc2c(c1)OCO2 (centres unmarked),-62.6
10,COc1cccc(CN2CCN(c3ncccn3)CC2)c1OC,-3.3
11,CCC(=O)N1CCN(c2ccc(Cl)cc2NC(=O)c2ccc([N+](=O)[O-])o2)CC1,-21
12,COc1ccc(NC(=S)N2CCC(C(=O)c3ccc(C)cc3)CC2)cc1,-21.9
13,COc1ccc(N(CC(=O)NCc2cccs2)S(=O)(=O)c2ccc(F)cc2)cc1,-0.742
14,CCCn1c2ccccc2c2cnn(CC(=O)NCCCN3CCCCC3CC)c(=O)c21 (centres unmarked),-62.2
15,CCN(C(=O)COC(=O)c1ccc(OC)c(S(=O)(=O)N(C)Cc2ccccc2)c1)C1CCS(=O)(=O)C1 (centres unmarked),-30.9
16,C=CCC1(CC=C)CCCN1C(=O)C1CCC(=O)N(CCc2ccccc2)C1 (centres unmarked),-12.5
17,COc1ccc(/C=C/C(=O)Oc2cccc(/C=N/NC(=O)COc3c(C)cccc3C)c2)cc1,11.8
18,O=C(c1ccncc1)N1CCN(CCc2ccccc2)CC1,-50.8
19,CCOC(=O)c1sc2nc(CN3CCN(c4cccc(C(F)(F)F)c4)CC3)[nH]c(=O)c2c1C,8.43
20,COc1cc(/C=C(/C(=O)c2cccs2)c2nc3ccccc3[nH]2)cc(OC)c1O,-56.1
21,CC1(C)Cc2c(sc3c2C(=O)N(c2ccccc2)C2=NCCCN23)CO1,3.7
22,c1ccc(N2CCN(Cc3ccnc4ccccc34)CC2)cc1,-0.764
23,O=C(Cn1[nH]c(=O)c2ccccc2c1=O)OCC(=O)N(Cc1ccccc1)Cc1ccccc1,4.4

# — paper PMC4336329 (PLoS ONE, 2015)
